The whole screen tested about 310,000 compounds, of which about 14,000 (4.5%) showed an effect of 50% or more. Effects have a minus sign here. The sample holds strong results, similar compounds and a random draw of the others, so the mix is not that of the screen.
target: human ether-à-go-go-related gene (hERG) potassium channel (human, UniProt Q12809); assay: primary screen, population patch clamp on CHO cells stably expressing hERG; higher = less effect of the substance
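Note: peak tail current of the secondary pulse compared with the same well before compound.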

Sequence of human ether-à-go-go-related gene (hERG) potassium channel (Q12809 whole entry, looked up): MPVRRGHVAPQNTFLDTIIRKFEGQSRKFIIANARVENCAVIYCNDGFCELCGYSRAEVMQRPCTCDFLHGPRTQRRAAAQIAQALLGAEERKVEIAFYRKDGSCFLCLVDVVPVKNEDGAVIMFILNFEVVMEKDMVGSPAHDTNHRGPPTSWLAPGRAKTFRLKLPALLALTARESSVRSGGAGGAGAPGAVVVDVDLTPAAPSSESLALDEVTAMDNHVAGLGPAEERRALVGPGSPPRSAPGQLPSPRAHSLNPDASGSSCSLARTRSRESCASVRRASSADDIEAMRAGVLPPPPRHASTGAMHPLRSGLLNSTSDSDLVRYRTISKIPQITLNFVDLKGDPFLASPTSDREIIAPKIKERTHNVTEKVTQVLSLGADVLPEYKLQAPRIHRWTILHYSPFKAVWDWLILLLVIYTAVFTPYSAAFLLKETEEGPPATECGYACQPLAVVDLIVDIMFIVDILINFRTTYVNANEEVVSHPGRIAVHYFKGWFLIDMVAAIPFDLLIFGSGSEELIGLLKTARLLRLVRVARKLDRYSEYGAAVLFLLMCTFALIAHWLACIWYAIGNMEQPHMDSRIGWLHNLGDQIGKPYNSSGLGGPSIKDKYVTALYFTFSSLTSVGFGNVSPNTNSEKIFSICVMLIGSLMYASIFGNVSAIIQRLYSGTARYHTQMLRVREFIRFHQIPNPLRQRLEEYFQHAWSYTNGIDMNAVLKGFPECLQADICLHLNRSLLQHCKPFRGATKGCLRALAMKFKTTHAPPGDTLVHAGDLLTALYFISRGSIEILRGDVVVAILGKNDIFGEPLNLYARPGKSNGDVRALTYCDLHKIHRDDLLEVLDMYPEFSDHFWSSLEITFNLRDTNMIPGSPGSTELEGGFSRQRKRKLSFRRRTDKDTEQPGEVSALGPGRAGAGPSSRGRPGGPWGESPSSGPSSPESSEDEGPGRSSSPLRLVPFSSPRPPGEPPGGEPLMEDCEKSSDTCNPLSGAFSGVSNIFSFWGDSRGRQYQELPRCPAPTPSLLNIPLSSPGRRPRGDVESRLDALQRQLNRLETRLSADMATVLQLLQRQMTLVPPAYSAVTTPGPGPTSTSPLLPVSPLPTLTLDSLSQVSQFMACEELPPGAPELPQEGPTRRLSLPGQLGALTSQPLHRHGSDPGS

| Structure (SMILES) | hERG current change (%, negative = inhibition) at 10uM |
| --- | --- |
| O=C(CSc1nnc2n1CCCN2)c1ccc([N+](=O)[O-])cc1 | -49.8% |
| CC1CCN(CCn2c(=S)[nH]c3cc4c(cc3c2=O)OCO4)CC1 | -27.4% |
| COc1cc(C)c(CNc2cccc(C)c2)cc1C | 2.74% |
| c1ccc(-c2ccc(-c3ccncn3)cc2)cc1 | 23.6% |
| COc1ccc(C2Nc3ccccc3C(=O)N2Cc2ccccc2)cc1 (centres unmarked) | 3.75% |
| O=[N+]([O-])c1ccc(N2CCN(c3cccc(Cl)c3)CC2)cn1 | -63.2% |
| CC(C)CC(=O)O/N=C1\C(=O)N(Cc2ccc(Cl)cc2)c2ccc([N+](=O)[O-])cc21 | -36.1% |
| CCCCCCCN1C2=NCCCN2c2ccccc21.Cl | -58.5% |
| C=CCc1cc(C)ccc1OCCOCCN1CCN(C)CC1.O=C(O)C(=O)O | -10.7% |
| Cc1ccc(S(=O)(=O)c2cnc3cc(C)nn3c2N)cc1 | 0.694% |
| CC(=O)OC1CC2(C)C(=O)CCC2C2CCc3cc(O)ccc3C12 (centres unmarked) | 1.59% |
| CCN(CC(=O)NCc1ccc(F)cc1)C(=O)c1ccc(COc2ccccc2)cc1 | -47.9% |
| Cc1cccc(-c2ncc(CN3CCN(CC(C)C)C(CCO)C3)cn2)c1 (centres unmarked) | -47.9% |
| COc1ccc(S(=O)(=O)Nc2cc(C(=O)NCCCN3CCOCC3)ccc2N2CCOCC2)cc1 | 25% |
| CCCn1cc(CN2CCC(Cc3cccc(F)c3)(C(=O)OCC)CC2)c(C)n1 | -67.2% |
| COc1ccc(C2=Nn3c(nnc3-c3cccnc3)SC2)cc1OC | -61.8% |
| O=C(Cc1cccs1)Nc1ccc(S(=O)(=O)N2CCCCC2)cc1 | 5.37% |
| COc1cccc(N2CCN(CC(=O)NCc3cccs3)CC2)c1 | -3.18% |
| CC(/C=N/Nc1nncc(=O)[nH]1)=C\c1ccccc1 | 3.08% |

| Structure (SMILES) | hERG current change (%, negative = inhibition) at 10uM |
| --- | --- |
| Nc1c(CO)nnn1-c1ccccc1 | 4.7% |
| COCCN(C(=O)c1cccc(N2C(=O)CCC2=O)c1)c1nc(-c2ccc([N+](=O)[O-])cc2)cs1 | -50.2% |
| COc1ccc(S(=O)(=O)NCC(c2cccnc2)N2CCN(C)CC2)cc1OC (centres unmarked) | 10.7% |
| CN(C)c1ccc(C(=S)N2CCCCC2)cc1 | 8.24% |
| CN(C)c1nc2n(c(=O)n1)CCO2 | 20.3% |
| N#Cc1ccccc1CSc1nc2ncc(Br)cc2[nH]1 | 5.22% |
| CC(C)=C1C2CCC1C(C(=O)Nc1sc(C)c(-c3ccc(C(C)C)cc3)c1C(N)=O)C2C(=O)O (centres unmarked) | -22.5% |
| O=C(Cc1ccccc1)N1CCN(C(=O)c2cccs2)CC1 | 6.2% |
| c1cncc(CSc2nnc3ccc(-c4ccncc4)nn23)c1 | -26.7% |
| Cc1cc(Oc2ccccc2)nc(SCC(=O)Nc2ccccc2)n1 | 19.4% |
| COc1ccc(S(=O)(=O)N(C)c2ccc(C(=O)N3CCOCC3)cc2)cc1 | -6.62% |
| COc1cc(C(=O)N2CCN(C(=O)COc3ccc4ccccc4c3)CC2)cc(OC)c1OC | -73% |
| COC(=O)[C@@]1(Cc2ccc(OC)cc2)[C@H]2c3cc(C(=O)N4CCCC4)n(CCO)c3C[C@H]2CN1C(=O)c1ccccc1 | -34.9% |
| CC1CCC/C=C/C2CC(O)CC2C(O)/C=C/C(=O)O1 (centres unmarked) | -2.12% |
| COc1ccc(N=c2cc(-c3ccc(OC)cc3)oc3ccccc23)cc1 | 4.41% |
| O=C(CCCC(=O)N/N=C\c1ccccn1)N/N=C\c1ccccn1 | 2.44% |
| CS(=O)(=O)N1CCN(c2ccc(NC(=O)COc3ccccc3)cc2)CC1 | 0.0465% |
| CC1(C)CC(=O)C(C=NCCN2CCN(C(=O)Cc3ccccc3)CC2)=C(O)C1 | -24.8% |
| CN(C)S(=O)(=O)c1cccc(NC(=S)N(CCC#N)Cc2cccnc2)c1 | -7.37% |

| Structure (SMILES) | hERG current change (%, negative = inhibition) at 10uM |
| --- | --- |
| COc1cccc(NC(=O)c2sc3ncn(CC(=O)N4CCN(c5ccccn5)CC4)c(=O)c3c2C)c1 | -0.877% |
| CCN(CC)S(=O)(=O)c1ccc(NC(=O)CCN2C(=O)C3CC=CCC3C2=O)cc1 (centres unmarked) | -30% |
| COc1ccc(C(CC(=O)O)c2ccc3c(c2)OCO3)cc1 (centres unmarked) | 14.7% |
| COc1ccc(NC(=O)CN2CCC(NC(=O)c3ccc(OC)cc3)CC2)cc1 | -51.1% |
| O=C(O)c1ccc(N2C(=O)CC(N3CCN(c4ccc(Cl)cc4)CC3)C2=O)cc1 (centres unmarked) | 6.79% |
| Nc1nc(COC(=O)CCC(=O)c2ccc(Cl)cc2)nc(Nc2ccccc2)n1 | 6.39% |
| CN(CC(=O)NCc1ccccn1)S(=O)(=O)c1ccc(Cl)cc1 | -12% |
| Cc1ccc2c(c1)c1c(n2CCc2ccc(C)nc2)CCN(C)C1 | -15.8% |
| CCCOc1ccc(CN(CCO)CCO)cc1C(=O)OC | 6.82% |
| O=C(c1[nH]ncc1-c1cccc(Br)c1)C1CO1 (centres unmarked) | 3.39% |
| C(=C\c1ccccc1)/CN1CCN(c2ncnc3c2oc2ccccc23)CC1 | -53.7% |
| CN(C)CCCn1cnc2c(c1=N)C(c1ccccc1)c1ccc3ccccc3c1O2 (centres unmarked) | -75.9% |
| O=[N+]([O-])c1cc(CN2CCN(c3ccccc3)CC2)c(O)c2ncccc12 | -7.8% |
| CCOC(=O)C1CCN(CCC(=O)Nc2cccc(Cl)c2C)CC1 | -5.48% |
| COC(=O)c1[nH]c2cc(OC)ccc2c1NC(=O)CCN1CCCCC1 | -20.5% |
| CCCC(=O)Nc1sc2c(c1C#N)CCCCC2 | -50.6% |
| CC(C)N(CCc1ccncc1)C(=S)Nc1cccc(Cl)c1 | -71.3% |
| Cc1ccc(/C([O-])=C(/C(=S)NCc2ccco2)[n+]2ccccc2)cc1[N+](=O)[O-] | -18% |
